# Assay results as given in article PMC5540273 (PLoS ONE, 2017).
# Tested on: ABL2
# Details: concentration: 1 μM, replicates: in singlicate; n = 1
# 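Note: KINOMEscan kinase panel screen.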
row,SMILES,%Inh [%]
1,Cc1ccc(C(=O)N2CC[C@@H](O)C2)cc1-n1c(C)cc(OCc2ccc(F)cc2F)c(Br)c1=O,72
2,c1ccc(Oc2ccc(Nc3ccnc4cc(-c5ccc(CNCCN6CCOCC6)o5)ccc34)cc2)nc1 [GW567145],6
3,CC(C)c1nc(-c2cccc(NS(=O)(=O)c3c(F)cccc3F)c2F)c(-c2ccnc(Nc3ccc(N4CCOCC4)nc3)n2)s1 [GSK2008607],99.4
4,c1ccc(-c2cnc3nccnn23)cc1 [AH20685],5
5,CCn1c(-c2nonc2N)nc2c(C#CC(C)(C)O)nc(OC[C@H](N)c3ccccc3)cc21 [GSK943949],0
6,CSc1cccc2c(-c3ccncn3)c(-c3ccc(F)cc3)nn12 [GW514786],12
7,FC(F)(F)c1ccc(/C=C/c2cncnc2Nc2ccc3[nH]c(Cc4ccccc4)nc3c2)cc1 [GW709199],4
8,C[C@@H](Oc1cc(-n2cnc3cc(-c4ccnc(NCCS(C)(=O)=O)c4)ccc32)sc1C(N)=O)c1ccccc1Cl [GSK907232],30
9,O=C(Nc1n[nH]c2cc(-c3ccoc3)ccc12)C1CC1 [SB-738481],0
10,CC(C)(C)c1ccc2nccc(Nc3cccc(O)c3)c2c1 [GW856795],33
11,Cl.Cl.NCC(NC(=O)c1cc(-c2ccccc2)c(-c2ccnc3[nH]ccc23)s1)c1ccccc1 (stereo not drawn) [GSK1321561],87
12,CCc1ccc(-c2ccc3c(c2)-c2c(cnn2C)S(=O)(=O)N3C)cc1,0
